According to paper PMC4336329 (PLoS ONE, 2015):
Hit rate of the full screen: of about 310,000 compounds, about 14,000 (4.5%) showed an effect of 50% or more. Effects have a minus sign here. This is one part of a sample in which strong results are shown more often than they occur.

Each molecule was assayed against human ether-à-go-go-related gene (hERG) potassium channel (human, UniProt Q12809) (assay: primary screen, population patch clamp on CHO cells stably expressing hERG; higher = less effect of the substance).
human ether-à-go-go-related gene (hERG) potassium channel, sequence (Q12809 whole entry, looked up): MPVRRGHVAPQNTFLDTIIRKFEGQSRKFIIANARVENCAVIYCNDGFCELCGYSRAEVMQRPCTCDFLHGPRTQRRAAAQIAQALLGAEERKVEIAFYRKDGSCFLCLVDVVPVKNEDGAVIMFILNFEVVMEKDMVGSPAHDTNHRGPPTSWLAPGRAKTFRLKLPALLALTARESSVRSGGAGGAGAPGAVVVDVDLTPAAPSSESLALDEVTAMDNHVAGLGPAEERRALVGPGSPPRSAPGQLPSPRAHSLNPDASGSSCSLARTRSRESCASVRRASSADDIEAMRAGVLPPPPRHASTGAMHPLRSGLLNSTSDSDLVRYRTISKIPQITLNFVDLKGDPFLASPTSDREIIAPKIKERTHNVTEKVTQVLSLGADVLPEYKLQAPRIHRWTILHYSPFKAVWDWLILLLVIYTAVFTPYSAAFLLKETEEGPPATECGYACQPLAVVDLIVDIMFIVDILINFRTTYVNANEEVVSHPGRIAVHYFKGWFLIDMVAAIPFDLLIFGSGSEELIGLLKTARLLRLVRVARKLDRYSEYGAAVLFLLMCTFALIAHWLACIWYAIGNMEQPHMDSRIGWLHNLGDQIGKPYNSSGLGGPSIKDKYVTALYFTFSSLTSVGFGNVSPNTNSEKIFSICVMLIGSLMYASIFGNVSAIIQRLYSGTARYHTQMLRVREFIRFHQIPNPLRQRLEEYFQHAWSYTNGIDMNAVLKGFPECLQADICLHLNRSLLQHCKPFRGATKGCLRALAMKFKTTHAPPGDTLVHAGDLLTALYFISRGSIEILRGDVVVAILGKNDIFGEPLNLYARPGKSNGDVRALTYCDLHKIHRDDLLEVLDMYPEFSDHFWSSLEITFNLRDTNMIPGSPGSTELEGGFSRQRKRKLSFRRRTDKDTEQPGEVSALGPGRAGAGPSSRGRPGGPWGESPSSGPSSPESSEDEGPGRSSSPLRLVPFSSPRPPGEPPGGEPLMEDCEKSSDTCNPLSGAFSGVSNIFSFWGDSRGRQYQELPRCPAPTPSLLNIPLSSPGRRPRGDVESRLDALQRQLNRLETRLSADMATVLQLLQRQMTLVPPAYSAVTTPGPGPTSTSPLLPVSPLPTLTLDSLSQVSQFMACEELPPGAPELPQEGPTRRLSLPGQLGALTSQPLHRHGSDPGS
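Note: peak tail current of the secondary pulse compared with the same well before compound.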

Row | Structure (SMILES) | hERG current change (%, negative = inhibition) at 10uM
1 | CCOC(=O)C1(CCc2ccccc2)CCN(C(=O)Cc2nonc2C)CC1 | -21.4%
2 | CN(C)C=O.O=C(OCC(=O)N1CCCc2ccccc21)C1CCN(S(=O)(=O)c2cccs2)CC1 | -71.1%
3 | CCOC(=O)C(C)Sc1nc(C2CC2)cc(C(F)(F)F)c1C#N (stereo not drawn) | 5.04%
4 | CCOC(=O)N1CCN(c2ccc(Cl)c(Cl)c2)CC1 | -11.1%
5 | O=C(CCc1ccccc1)Nc1ccnn1C1CCN(Cc2ccc(OCCO)cc2)CC1 | -65.3%
6 | CC(NC(=O)C1=CC=CN2CCS(=O)(=O)N=C12)c1ccc(Cl)cc1Cl (stereo not drawn) | -57.9%
7 | CSc1ccc(/C=C(\NC(=O)c2ccco2)C(=O)N2CCCCC2)cc1 | -29.6%
8 | CSc1ccc(CN2CCC(C(=O)NCc3ccc(C)cc3)CC2)cc1.O=C(O)C(=O)O | -87.6%
9 | N#Cc1ccccc1NC(=O)c1ccccc1OCC(=O)Nc1ccc2c(c1)oc1ccccc12 | 16.2%
10 | CC(=O)c1ccc(NC(=O)/C(=C\c2ccco2)NC(=O)c2ccco2)cc1 | -15.9%
11 | Cc1c(CNCCCc2ccccc2)c(C(=O)O)c(C)n1Cc1ccccc1 | 4.03%
12 | CC1CC(C)CN(C(=O)CCC(=O)Nc2nnc(C3CCCCC3)s2)C1 (stereo not drawn) | 14.2%
13 | COC(=O)Cn1c(=NC(=O)c2ccc(Cl)s2)sc2cc(F)ccc21 | 20%
14 | CCc1ccccc1NC(=O)CN1CCN(CC(=O)Nc2cc(C)ccc2OC)CC1 | -28.4%
15 | COc1ccc(-n2c(CN3CCOCC3)nc3ccccc3c2=O)c(OC)c1 | 22.9%
16 | O=C(Nc1cc(Cl)cc(Cl)c1)N1CCCN(Cc2ccccc2)CC1 | -76.3%
17 | COc1ccccc1N1CCN(CCC(=O)Nc2ccc(F)cc2)CC1 | -19.3%
18 | COCCNC(=O)c1c(NC(=O)c2ccco2)n(Cc2ccccc2)c2nc3ccccc3nc12 | -16.9%
19 | CCc1nc(SCc2ccccc2C)n[nH]1 | 26.9%
20 | S=C(NCCN1CCOCC1)Nc1ccc(Cl)cc1 | 5.48%
21 | O=[N+]([O-])c1cc(CN2CCCC2)ccc1Sc1ccc(Cl)cc1 | -93.8%
22 | CCOC(=O)CSCC(=O)Nc1cc(C)ccc1C | 0.851%

Row | Structure (SMILES) | hERG current change (%, negative = inhibition) at 10uM
23 | Cc1cc(Br)ccc1NS(=O)(=O)c1c(C)[nH]c(=O)[nH]c1=O | 11.6%
24 | CCCc1cc(=O)c2c(O)cccc2o1 | 5.41%
25 | Cc1ccc(S(=O)(=O)Nc2c(C)nn(C)c2C)cc1 | -4.07%
26 | Cc1ccc(OCCC(=O)NNC(=O)c2nn(C)c(=O)c3ccccc23)cc1 | -33.1%
27 | Cn1c(O)c(C(=Nc2ccccc2)SCc2ccccc2Cl)c(=O)n(C)c1=O | 21.5%
28 | COC(=O)c1ccc(/C=C2/SC(=S)N(CCCC(=O)Nc3ccccn3)C2=O)cc1 | 15.4%
29 | Cc1nc(-c2ccccc2)sc1C(=O)CSc1ccc(F)cc1 | -7.92%
30 | CCc1nc(N2CCN(C(=O)c3ccco3)CC2)c2oc3ccccc3c2n1.Cl | -64.8%
31 | O=C(CCCNC(=O)c1ccc(Cl)cc1)Nc1ccc(F)c(S(=O)(=O)N2CCOCC2)c1 | -33.6%
32 | O=C(CN1C(=O)C2CC=CCC2C1=O)NCC(=O)Nc1ccc(F)c(F)c1F (stereo not drawn) | 7.55%
33 | CCCCn1c(SCC(=O)NCc2ccco2)nc2c(sc3ccccc32)c1=O | -16.8%
34 | CC1CCN(CCCNC(=O)CCc2nnc3n(CCc4ccccc4)c(=O)c4ccccc4n23)CC1 | -76.8%
35 | N#C/C(=C\c1ccc(N2CCCCC2)o1)C(N)=O | 7.71%
36 | OCCC1CN(Cc2ccncc2)CCN1C1CCCC1 (stereo not drawn) | -8.58%
37 | COc1cccc(N2C(=O)C3CCCN3C2c2ccc(F)cc2)c1 (stereo not drawn) | 6.88%
38 | Cc1nn(C)c(C)c1CN(Cc1nc(CCC(C)C)no1)C(C)C | 13%
39 | COc1ccc(NC(=O)CSc2ccc3nnc(-c4ccccn4)n3n2)cc1OC | -18.1%
40 | Cc1oc(CC(C)C)cc1C(=O)Nc1cccc2ccccc12 | -58.8%
41 | O=C(NCCN1CCOCC1)c1csc2c1CCCCC2 | 5.21%
42 | CCCCN(C)C(=O)c1cc2c(s1)-c1ccccc1S(=O)(=O)C2 | -56.5%
43 | CCC(=O)Nc1ccc(S(=O)(=O)c2ccc(NC(=O)CC)cc2)cc1 | 0.428%
44 | O=C(NCCS(=O)(=O)N1CCN(c2ccccc2)CC1)C1CC1 | 3.93%

Row | Structure (SMILES) | hERG current change (%, negative = inhibition) at 10uM
45 | CCOC(=O)C1(Cc2ccccc2C(F)(F)F)CCN(CC(O)CO)CC1 (stereo not drawn) | -3.71%
46 | COc1cc(C#N)ccc1OCC(=O)NCCC1=CCCCC1 | -13.2%
47 | O=C(CCCn1c(=O)oc2ccccc21)N1CCN(c2ccc(F)cc2)CC1 | -63.9%
48 | CN(Cc1ccccc1)C(=O)c1nc2ccccn2c1CNCCn1cccn1 | -32.3%
49 | Cc1nc(C)c(C(=O)Nc2cccc(C)c2C)o1 | -0.939%
50 | Cn1cccc1-c1nc2ccc([N+](=O)[O-])cc2[nH]1 | 4.4%
51 | O=C(NCCSc1ccccc1)c1ccc(Br)cc1 | 13.5%
52 | Cc1ccc(S(=O)(=O)N2CCC(=O)N(CCOC(=O)Nc3cccc(Cl)c3)CC2)cc1 | -65.7%
53 | CC1CC(C)CN(CCCNC(=O)c2csc3c2CCCCC3)C1 (stereo not drawn) | -61.2%
54 | CC1CCN(CCCNC(=O)CCCNC(=O)Cn2cnc3sc4c(c3c2=O)CCCC4)CC1 | 12.3%
55 | Cc1cc(OCC(=O)Nc2ccncc2)cc(C)c1Cl | 6.51%
56 | O=C(C1CC(=O)N(c2ccc(F)cc2)C1)N1CCCCC1 (stereo not drawn) | -0.378%
57 | O=C(c1cc(-c2ccc(Cl)cc2Cl)on1)N1CCCC1 | -0.203%
58 | CC1=C(C(=O)N2CCCC(C(=O)c3cccc(C(F)(F)F)c3)C2)OCCO1 (stereo not drawn) | 2.26%
59 | O=C(N/C(=C/C=C/c1ccccc1)C(=O)N1CCOCC1)c1ccccc1Cl | -16.6%
60 | CCN1CCC[C@H]1CNC(=O)c1c(O)c(Cl)cc(Cl)c1OC.O=C(O)C(O)C(O)C(=O)O | -13.8%
61 | CC(C)Oc1cccc(NC(=O)c2cnccc2C(F)(F)F)c1 | -0.311%
62 | CCOc1ccc2nc(N(CCCN(C)C)C(=O)c3ccc(S(=O)(=O)N4CCc5ccccc5C4)cc3)sc2c1.Cl | -1.08%
63 | CCN(CC)CC(=O)N1CCCC(C(=O)c2ccccc2OC)C1 (stereo not drawn) | -10.3%
64 | COc1cc(OC)cc(-c2c(-c3cccs3)c3cc(-c4ccn[nH]4)ccc3n2C)c1 | 7.72%
65 | CCN1CCc2c(sc(NC(=O)c3ccc(C(=O)c4ccccc4)cc3)c2C(N)=O)C1.Cl | -55.4%
66 | CCOC(=O)c1sc(=S)n(-c2ccc(OC)cc2)c1C | -51.1%

Row | Structure (SMILES) | hERG current change (%, negative = inhibition) at 10uM
67 | CCCn1c(-c2cc(OC)c(OC)c(OC)c2)nc2c1c(=O)[nH]c(=O)n2Cc1ccccc1 | 5.09%
68 | C=CCn1c(SCC(=O)Nc2sccc2C(N)=O)nc2sc(CC)cc2c1=O | -1.95%
69 | Cc1ccc(S(=O)(=O)NCC(=O)OCC(=O)c2ccc(Cl)s2)cc1 | 1.12%
70 | COc1ccc(-c2onc(C)c2C)cc1S(=O)(=O)NCCc1ccco1 | -41.8%
71 | Cl.c1ccc(OCCN2C3=NCCN3c3ccccc32)cc1 | -73.3%
72 | CC(=O)Nc1ccccc1OCCOc1ccc(Br)cc1 | -1.67%
73 | CCN(CC)S(=O)(=O)c1ccc2c(c1)nc(SCC(=O)NCC1CCCO1)n2CC (stereo not drawn) | 3.12%
74 | O=C(CN1CCNCC1)Nc1ccccc1Cl | -2.06%
75 | COc1nc(NC(C)=O)nc(C)c1Br | -1.69%
76 | N#CCCn1cc(C(=O)Nc2ccc(C(=O)O)cc2)c(-c2cccs2)n1 | 21%
77 | Cc1cccc(NC(=O)CCC(=O)c2cccs2)n1 | 12%
78 | COc1ccc(-c2[nH]ncc2CN2CCN(c3ccc(F)cc3)CC2)cc1 | -45.7%
79 | O=C(NCCCC1CCCC1)C1CCC(=O)N(Cc2ccc(Cl)cc2)C1 (stereo not drawn) | -61.4%
80 | COc1cc2oc(=O)cc(C)c2c(OC)c1OC | 17.9%
81 | COc1ccc(OCCC(=O)OCC(=O)NCCc2ccccc2)cc1 | 6.65%
82 | CCCn1c(=N)c(S(=O)(=O)c2ccc(F)cc2)cc2c(=O)n3cccc(C)c3nc21 | -4.16%
83 | Cc1ccc2c(c1)C1CN(C)CCC1N2S(=O)(=O)c1ccc(Oc2ccc([N+](=O)[O-])cc2)cc1 (stereo not drawn) | -21.3%
84 | Cl.OCCCCNCc1cc(Br)ccc1OCc1ccccc1F | -24.7%
85 | CCCCCCn1c(N2CCN(c3ccccc3)CC2)nc2c1c(=O)[nH]c(=O)n2C | -32.6%
86 | C=CCSc1nnc(COc2ccc(=O)n(-c3ccccc3)n2)n1CC | -2.15%
87 | CCCSC1=C(C#N)C(c2ccc(O)c(OC)c2)CC(=O)N1 (stereo not drawn) | -45.1%
